RORgamma inh: ROR gamma (mouse) transcription inhibition; P51450; Drosophila S2 Gal4-RORgamma UAS-luciferase reporter, 20 h; Potency, µM (series often up to 53.6 µM), for the others: top-dose activity change, negative = inhibition, actives largely listed as inhibitors; 310,000 compounds, 5.4% hits; AID 2551; further: on the % scale 0 is the no-effect control and ±100 the full control effect; nearly all actives have a fitted effect of over 60% in size
Target sequence (P51450 whole entry, looked up, the tested form may be a part): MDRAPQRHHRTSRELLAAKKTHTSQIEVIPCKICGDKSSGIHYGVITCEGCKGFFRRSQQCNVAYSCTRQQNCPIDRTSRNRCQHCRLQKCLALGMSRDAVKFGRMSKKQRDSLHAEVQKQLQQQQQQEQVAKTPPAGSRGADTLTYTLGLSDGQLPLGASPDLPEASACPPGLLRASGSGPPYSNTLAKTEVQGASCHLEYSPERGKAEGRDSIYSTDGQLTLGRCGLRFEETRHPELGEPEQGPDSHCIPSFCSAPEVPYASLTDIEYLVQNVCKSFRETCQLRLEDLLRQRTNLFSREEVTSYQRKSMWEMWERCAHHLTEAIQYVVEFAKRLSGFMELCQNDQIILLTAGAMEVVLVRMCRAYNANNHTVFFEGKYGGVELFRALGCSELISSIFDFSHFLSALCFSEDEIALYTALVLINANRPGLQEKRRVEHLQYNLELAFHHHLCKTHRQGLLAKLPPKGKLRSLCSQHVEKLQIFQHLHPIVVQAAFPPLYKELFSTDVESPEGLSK
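Drosophila Schneider cells stably carrying a metallothionein-driven Gal4 DBD–ROR gamma fusion and a UAS-Photinus luciferase reporter were exposed to compound for 1 hr, then induced with copper sulfate (700 uM final) for 20 hr at ambient temperature before luminescence reading.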
a7 integrin act: activates integrin-mediated alleviation for muscular dystrophy | 350,000 compounds, 0.064% hits | Potency, µM (series often up to 38.3 µM), for the others: at the top dose activation, hits mostly activators | alpha7betagal myoblasts, beta-gal FDG fluorescence, 48 h;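 further: 100% = response of the positive control SU9516; nearly all actives have a fitted effect of over 60% in size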
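Alpha7betagal+/- myoblasts (passage 13) were plated 16-24 hr, then exposed to compounds (1:260 dilution of DMSO stock) for 48 hours at 37C. After MPER lysis, β-galactosidase reporter activity was read as FDG fluorescence (ex 480/em 540) after 30 minutes.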
uPA generation: cell surface uPA generation inhibition; 330,000 compounds, 0.31% hits; cell surface uPA generation assay, qHTS; Potency, µM (series often up to 38.3 µM), inactives show top-dose activity change, negative = inhibition, hits mostly inhibitors; active means well fitted inhibition curve with a large enough effect; inconclusive means small, poorly fitted or top-dose-only effect; inactive means no such curve, though single readings can be large or run the other way; tested in mouse RAW 264.7 cells; further: on the % scale 0 is the no-effect control and ±100 the full control effect; nearly all actives have a fitted effect of over 55% in size
Mito fusion yeast: blocks mitochondrial division or promotes mitochondrial fusion; S. cerevisiae fusion-defective mutant growth rescue, CellTiterGlo 48 h; Potency, µM (titrated, usually from 46.1 µM), without a hit: at the highest dose growth rescue (activation), actives largely listed as activators; 320,000 compounds, 0.23% hits; further: % of control where 0% means no effect; nearly all actives have a fitted effect of over 45% in size
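S. cerevisiae fusion-defective temperature-sensitive mutants (e.g. fzo1-1, mgm1-5) grown 48 h at 37C in YPEG (ethanol/glycerol non-fermentable) medium with 23 nl compound per well; growth rescue read as CellTiterGlo luminescence.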
Chronic BCR inh: blocks chronic active B-cell receptor signaling; Potency, µM (doses to about 46.1 µM), for inactives: top-dose activity change, negative = inhibition, hits mostly inhibitors; AID 493014; 340,000 compounds, 0.05% hits; ABC-DLBCL IkBa-CBG/CBR reporter, luminescence ratio, 4 h; active means well fitted inhibition curve with a large enough effect in the signal ratio, with a control signal flat, not every such curve was filed as active; inconclusive means small, poorly fitted or top-dose-only effect, or effect the other way, or a change in a side signal; the % refers to the signal ratio;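 further: plate controls were basal doxycycline-induced cells for no effect and cells given 10 µM MG132 for full effect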
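Compounds up to 46 uM were incubated four hours with TMD8 cells whose green CBG68 luciferase is fused to IkappaBalpha; red CBR luminescence normalised the signal, and concentration-effect curves were fitted to fusion, red and ratio data.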
Gal4-VP16 FLuc: inhibits Gal4-VP16 luciferase reporter, ROR gamma counter-screen; 310,000 compounds, 3.5% hits; AID 2546; Drosophila S2 Gal4-VP16 UAS-luciferase, luminescence, 20 h; Potency, µM (titrated, usually from 53.6 µM), inactives show at the top dose activity, negative = inhibition, hits mostly inhibitors;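 further: Gal4-VP16 expression switched on by copper sulfate through the metallothionein promoter; on the % scale 0 is the no-effect control and ±100 the full control effect; nearly all actives have a fitted effect of over 50% in size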
An asterisk follows results filed as active; u = inconclusive; x = no result shown; [ ] = remark or other dose. Hits are enriched below; roughly 5.5% of the tested compounds scored in any of these assays. Unless noted, the call rests on the fitted dose curve; in most records, active means well fitted curve in the direction sought with a large enough effect; inconclusive means small, poorly fitted or top-dose-only effect, or another doubt; inactive means no such curve, though single readings can be large; an effect the other way counts as inactive or inconclusive. Potency means the concentration at half of the fitted maximal effect.

SMILES	RORgamma inh	a7 integrin act	uPA generation	Mito fusion yeast	Chronic BCR inh	Gal4-VP16 FLuc
Cc1cccc(/C=N/NC(=O)c2ccccc2OCc2cccc(Br)c2)n1	15.8µM*	-41.5%	-5.0%	11.3%	u	u
S=c1[nH]nc(-c2ccco2)n1/N=C/c1cccc(Cl)c1Cl	u	3.3%	-2.4%	4.3%	7.4%	u
Cn1c(=O)c(-c2ccc(Cl)cc2)nc2cnc(N3CCNCC3)nc21	2.3%	x	x	x	x	-11.3%
COc1cccc(C(=O)Nc2ccc3ccccc3c2)c1	u	14.0%	-3.0%	4.1%	u	u
COc1cccc(Cn2c(=O)c(-c3cc(F)cc(F)c3)nc3cnc(N4CCNCC4)nc32)c1	2.82µM*	x	x	x	x	u
CCCc1ccc(-c2ccc(/C=C/C(=O)O)cc2)nc1	0.159µM*	-5.0%	-8.9%	u	u	u
CNc1nc(-c2ccc3c(c2)CCN3C(=O)c2cccc(F)c2)cs1	0.6%	-48.8%	7.08µM*	7.3%	5.2%	-10.3%
COc1ccc(NC(=S)NCCc2ccccc2)c(OC)c1	11.2µM*	5.3%	x	-2.5%	u	17.8µM*
CCn1c(C)nc2cc(-c3nc4n(n3)Cc3ccccc3-4)ccc21	0.891µM*	2.7%	-10.0%	-24.5%	u	0.0447µM*
CSc1ccc(/C=N/n2c(COc3ccccc3)n[nH]c2=S)cc1	u	1.5%	3.7%	-12.9%	0.8%	u
CC(C)c1nnc(NC(=O)CCC(=O)NCc2ccc(F)cc2)s1	-14.3%	u	10.5%	-2.7%	8.1%	1.2%
FC(F)(F)c1cccc(Sc2nc(-c3ccccc3)nnc2C(F)(F)F)c1	3.55µM*	-21.0%	-1.8%	7.1%	-5.0%	u
Cc1ccc2c(cnn2C(=O)CCC(=O)NCc2cccc(Cl)c2)c1	-20.8%	19.1%	-0.9%	-2.5%	-12.2%	-12.0%
Cc1ccc(NC(=S)N(CCN2CCOCC2)Cc2ccccc2F)cc1	u	6.8%	2.1%	2.4%	u	-7.9%
CCOC(=S)SCc1cn2cccc(C)c2n1	14.1µM*	13.4%	2.8%	0.7%	-25.6%	-26.9%
CCOC(=O)C(=Cc1ccc(F)cc1)C(=O)OCC	10µM*	x	x	-1.3%	u	u
CCOc1cc(NC(=S)NCC2CCCO2)c(OCC)cc1NC(=O)c1ccc(C)cc1 (stereo not given)	3.16µM*	-8.1%	12.8%	-2.2%	0.8%	3.98µM*
Cc1ccccc1NC(=S)N1CCN(c2ccccc2)CC1	10µM*	-14.3%	0.3%	-5.9%	-0.9%	20µM*
Cc1csc(NC(=O)C2CCN(S(=O)(=O)c3cccs3)CC2)n1	u	0.0%	1.8%	17.7%	10.0%	-5.7%
CCCc1sc(N/N=C/c2ccccn2)nc1-c1ccc(Br)cc1	1.58µM*	-53.2%	u	-8.1%	u	1.41µM*
COC(=O)c1ccc(C(NC(=O)OCc2ccccc2)/C(=C/[C@@H](C)C(=O)N(C)Cc2cccnc2)c2cccnc2)cc1 (stereo not given in full)	23.8%	x	x	x	x	-6.1%
Cc1occc1C(=O)N/N=C/C(Br)=C\c1ccccc1	-38.5%	-55.1%	-11.0%	-11.6%	u	u
Cc1ccc(-n2c(C)nc3c(cnn3-c3ccc(F)cc3)c2=O)cc1	-23.3%	-20.0%	0.6%	-1.8%	-9.3%	8.91µM*
CCN(CC)CCCC(C)n1c(-c2ccccc2)nc2c(N(CCOC)CCOC)nc(C)nc21 (stereo not given)	-21.8%	x	x	x	x	-8.0%
Cc1ccc2sc(N(Cc3cccnc3)C(=O)CCOc3ccccc3)nc2c1C	x	x	x	x	7.4%	x
SMILES	RORgamma inh	a7 integrin act	uPA generation	Mito fusion yeast	Chronic BCR inh	Gal4-VP16 FLuc
CCCCCCCC(=O)N/N=C(\C)c1ccc(O)cc1O	7.08µM*	-3.2%	-4.5%	-29.9%	1.4%	11.2µM*
Cc1ccc(C)c(NC(=O)CN2C(=O)NC(C)(c3ccc4c(c3)OCCO4)C2=O)c1 (stereo not given)	x	-37.4%	1.9%	0.4%	1.2%	x
C=CCN=c1scc(-c2ccco2)n1/N=C/c1ccc(O)c(O)c1O	3.16µM*	-47.7%	-5.2%	1.1%	-0.6%	10µM*
c1ccc(Cn2c(NCc3ccccn3)nc3ccccc32)cc1	10µM*	10.3%	-0.6%	2.7%	7.3%	-6.4%
O=[N+]([O-])c1ccc(-n2nnnc2-c2ccccc2)c([N+](=O)[O-])c1	3.98µM*	-47.4%	-14.7%	-0.6%	u	5.62µM*
CC(C)(C)c1ccc(CSc2nc(N)cc(=O)[nH]2)cc1	-44.8%	-0.5%	-2.8%	u	-4.8%	7.94µM*
O=C(Nc1nc(NC(=O)c2ccco2)n(-c2ccccc2)n1)c1ccccc1	0.891µM*	-0.6%	u	-4.2%	-22.9%	1.26µM*
COc1cc(NC(=O)CCS(=O)(=O)c2nc(-c3cccs3)cc(C(F)(F)F)n2)cc(OC)c1OC	x	x	x	3.1%	u	x
CCCC(=O)NC(c1ccccc1Cl)c1ccc2cccnc2c1O (stereo not given)	2.82µM*	-15.3%	-7.2%	4.1%	u	4.47µM*
CC(C)n1c(=S)[nH]c2cc(Cl)ccc21	u	u	23.9%	-11.3%	u	20µM*
CO[C@]1(C2=NCCN2)COc2ccccc2O1	-0.6%	x	x	x	x	6.0%
COc1ccc(CNc2ccnc(-c3ccccc3C(F)(F)F)n2)c(OC)c1	19.0%	x	x	x	x	-0.9%
CCN1C(=O)c2cccc3c(S(=O)(=O)N(C(=O)c4ccncc4)c4ccc(OC)cc4)ccc1c23	u	6.2%	-15.8%	28.8%	-10.6%	7.94µM*
CCCCOc1ncnc2c1[nH]c1ccccc12	u	-46.0%	-10.7%	3.6%	3.1%	10µM*
CCOC(=O)C1=C(C)NC(=S)NC1c1ccc(-c2ccc(Cl)cc2)o1 (stereo not given)	2.51µM*	-20.5%	1.7%	u	u	6.31µM*
COc1ccc(-c2nc3sc(CCNC(=O)C(=O)Nc4ccc(C)c(C)c4)c(C)n3n2)cc1	x	x	x	x	1.1%	x
Cc1cc(NC(=O)CSc2nc3c(C)cccc3cc2C)no1	-9.5%	5.7%	0.1%	-9.8%	2.7%	0.8%
CCCn1c(NCc2cc(OC)ccc2OC)nc2ccccc21	5.01µM*	-4.9%	-0.2%	-3.7%	-0.5%	11.2µM*
COc1ccc(C(=O)N2CCC3(CCCN(C(=O)Nc4cccc(C#N)c4)C3)CC2)cc1	15.8%	x	x	x	x	0.0%
Cc1ccc(-c2csc3nnc(SCC(=O)N4CCN(Cc5ccccc5)CC4)n23)cc1	-43.2%	-17.3%	-1.2%	7.6%	4.0%	-8.2%
CCNc1ncc2ncc(=O)n(Cc3cccs3)c2n1	-29.2%	x	x	x	x	2.8%
CCOC(=O)c1c(S(=O)(=O)N2CCCC(C(=O)Nc3cccc(C#N)c3)C2)c(C)n(C)c1C (stereo not given)	x	x	x	x	6.9%	x
C=CCn1c(COc2ccccc2)nnc1SCc1ccc(C#N)cc1	16.7%	-4.2%	3.7%	-25.1%	1.3%	-1.9%
COc1ccc(S(=O)(=O)NNC(=O)Nc2ccc(F)cc2F)c(OC)c1	-7.8%	-5.4%	2.5%	3.2%	-4.2%	-6.7%
N#CC(C#N)=Cc1ccc(NC(=O)c2ccc(Br)cc2)cc1	-16.0%	5.2%	-3.6%	3.6%	-19.7%	-29.8%
CN(CCC#N)c1ccc(/C=C(\C#N)c2ccccn2)cc1	10µM*	2.9%	2.51µM*	18.5%	u	10µM*

Compound activity (PubChem)
